Measurements published in the supplement of paper PMC11417369.
± gives the standard deviation of the averaged measurements. In all, about 25,000 sequences were measured (“ln(normalized median fluorescence intensity)”: median about 7.9, highest 2% from about 11 on). Many of the other results were omitted from the sample, so the highest values are more common in it than they were.

test system: PfAP2-I AP2 domain 3 (GST-tagged); assay: gcPBM binding intensity (ln(normalized median fluorescence intensity)); higher = stronger DNA binding
Procedure, shortened: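 Binding intensity is defined as the maximum Masliner-normalised natural-log median intensity across replicate spots for either probe orientation. It was measured on an Agilent 4 × 180k array of primer-extended double-stranded 36-bp intergenic genomic probes and negative controls, to which GST-tagged P. falciparum DNA-binding domains made in E. coli were applied for 1 h in 1× PBS with 1% milk, 0.2 mg/ml BSA, 0.5% salmon testes DNA and 0.03% Triton X-100. Detection was by Alexa488 anti-GST antibody and scanning at 488 nm.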

| Sequence | gcPBM binding intensity (ln) |
| --- | --- |
| TGTAAAATATAAAAAGTGCATTTCTTTTAATATGAT | 9.96 ± 0.19 |
| ATTATAATGGTAAAGTGTACAAATTTTTATTACACC [XGTACX_site5274] | 8.49 ± 0.092 |
| TTTGTTTTTCATAGTGCACACATAACCAAAAATAGT [CACACA_site9030] | 11.3 ± 0.46 |
| ATTTATATTACCCTTGCATGTAGGTGCAATTTTTTT [TGCATGCA_site757] | 10.64 ± 0.085 |
| AAAATTTAATATAATGCACACATAAAAAAAAAATCA [CACACA_site7882] | 11.2 ± 0.76 |
| ATTTGATAGACACATGCACACATGCAATACTTTATT [CACACA_site5633] | 8.81 ± 0.77 |
| TTTATACAAACAACTTTATATTAATGTTTAACGGAG [GTGCAC_negctrl_site396] | 7.6 ± 0.42 |
| TTTATTTTATCATTTGCACACGCACCCCCACATAAA [CACACA_site8007] | 10.4 ± 0.26 |
| ATAATTATTAATATAGTGCATTGGCATAATAATATA [GTGCAC_site9810] | 9.89 ± 0.2 |
| AACATTTTAAATTATACACACATTTTGAATATATAT [CACACA_site3470] | 7.78 ± 0.53 |
| AATACTTTTTATTTAGTGCATAAGAAAATATAAATC [GTGCAC_site9875] | 10.9 ± 0.44 |
| GTAATATCAATATAAAGTACACACTATAGTATGTAT [XGTACX_site4714] | 7.66 ± 0.49 |
| AAAAAAAAACACGCATGTACATAAAAATAATCATAC [XGTACX_site1086] | 7.96 ± 0.57 |
| TTATGTTCTTAATGCACACTTATAAGTATCTTATAA [CACACA_site1394] | 10.99 ± 0.028 |
| AAACAAAAAAGTAAGAAAAGGGATGATTGGATCCAA [CACACA_negctrl_site1230] | 7.35 ± 0.78 |
| AAAGAAGGGAAACACACACACACACCCACAAAAAAA [CACACA_site3766] | 8.17 ± 0.21 |
| ATAATTATTCTTATGGTGCACTGAATATACATGTTG [GTGCAC_site9760] | 11.1 ± 0.47 |
| TTATGTTCATTATATGCACACATATATATAAATGTA [CACACA_site8947] | 9.11 ± 0.071 |
| TTTTTGTTACCTATTGTGCACTTCATATAAATTAAA | 11.3 ± 0.35 |
| TGAACAGACAAATACACACACTCAAAAAAAAAAAAG [CACACA_site7287] | 7.68 ± 0.45 |
| ATATATCATAAATAAATGAAAATATTTTCTATGTGT [CACACA_negctrl_site689] | 7.77 ± 0.62 |
| CATGACATATCCTGTAGTACAACGTATATATAAGAT [XGTACX_site2577] | 7.8 ± 0.61 |
| ATACTTTTAATATGCACATGCAAATATGAAATATCG [TGCATGCA_site603] | 9.22 ± 0.39 |
| TATTTATATGTATATACATGCACATATATATGAAAC [TGCATGCA_site1005] | 8.35 ± 0.57 |

| Sequence | gcPBM binding intensity (ln) |
| --- | --- |
| ACAAAAAAAAACGTGGTGCATTAATAATATTGTATA [GTGCAC_site9469] | 11.7 ± 0.3 |
| ATATATATTATATAAGTGCATAATATTCTTTCTTTT | 10.5 ± 0.25 |
| AATTGTGCATTATATTGTACACGTGTTGTATATATT [XGTACX_site975] | 11.1 ± 0.4 |
| AAAAAAAAAAAAATGGTGCAACTTTGTTAAAGGAAA [GTGCAC_site9950] | 9.56 ± 0.12 |
| TTATTTATTTATATAGTGCAATAAACACATAAATAG | 10.8 ± 0.47 |
| ACATATATTTTTTTTTGTACATATAAATATATATAT [XGTACX_site6491] | 8.7 ± 0.39 |
| GTATTTAGATGATTAACACACATATGTGTATTAATA [CACACA_site6733] | 7.92 ± 0.41 |
| ATAAATAAGATACGTACACACATATACAAAATATAC [CACACA_site3661] | 8.14 ± 0.26 |
| ACAAAATTTACAAAATGTACAAAATTTACAAAGTAT [XGTACX_site6463] | 7.54 ± 0.56 |
| ATTACACATATAGTAGTGCAATAACTCCAAAAAAAA | 11.4 ± 0.6 |
| TTTATTTATTAATACACACACACACCCCCACAAAAT [CACACA_site240] | 9.96 ± 0.2 |
| ATAAAAAAATTAAATACATGCACATATACACATACA [TGCATGCA_site129] | 8.17 ± 0.38 |
| ATATATTTTATATGTGTGCACTATATATATATATAT | 11.4 ± 0.3 |
| TTGTACAAAAATAATGCACACTATATCAAGTTTTTT [CACACA_site5898] | 10.9 ± 0.7 |
| AAATGTTATAACTCTTGAAAAAACAAAATATCATCA [CACACA_negctrl_site1156] | 7.57 ± 0.49 |
| AATTTAATATAATGCACACATAAAAAAAAAAAAAAA [CACACA_site123] | 11.2 ± 0.78 |
| TATTCCTATATAAAGACACACATATGTAACTACGAT [CACACA_site4139] | 7.68 ± 0.59 |
| AATTTATAAGAATAAAGTACTAAAGATACAACTTTA [XGTACX_site7153] | 7.53 ± 0.4 |
| GAAATGTATAAATCCATACACACATAAATTTTAATA [CACACA_site2364] | 7.58 ± 0.4 |
| AATAAAAAAAAATGCACACATATATATATATATATA [CACACA_site2421] | 9.67 ± 0.52 |
| ATTTTTTAAAATATTTGTACATATATAATGCATATA [XGTACX_site7026] | 8.17 ± 0.17 |
| TCCTTTTTACTACTAGTGCATTATTTACAAGGTCCG [GTGCAC_site9441] | 11.4 ± 0.68 |
| AGAATTATTGTTAATGCATGTGGAAGTTAAAATATT [TGCATGCA_site188] | 8.48 ± 0.69 |
| TTTATTTTAACTTGTTCACACATTTGAATAAATAAA [CACACA_site5064] | 7.71 ± 0.33 |

| Sequence | gcPBM binding intensity (ln) |
| --- | --- |
| TTTTTTTTTTTTCACGTGCACTATACATATAAGTAA | 11.1 ± 0.23 |
| ATAAATTATATTCAAGTGCATGTAACTTATTATTAT | 8.29 ± 0.32 |
| ATAAAAATGGATGAATATAAAAAAAAAAAAATATAT [CACACA_negctrl_site182] | 7.74 ± 0.59 |
| TGTTATATAATTTAGCGTACAGGTTATAGGACGGAT [XGTACX_site8823] | 8.5 ± 0.35 |
| GTATTTATAATACGGCGTACATAAAAAAAAAAAAAA [XGTACX_site3705] | 8.14 ± 0.45 |
| AAGACTCTTTGTCCTTGTACATATATTTTTATGTTT [XGTACX_site3711] | 7.76 ± 0.59 |
| TAATTATAATAATAACGTACATATATAAAATGGTGA [XGTACX_site8434] | 8.04 ± 0.34 |
| TTTCTGTGTTTTGGTTGTACACACGCTACATTATAT [XGTACX_site5669] | 8.53 ± 0.67 |
| TATACAACTTTATGAAGTACAAAAAGTTCTATATAT [XGTACX_site3866] | 7.52 ± 0.44 |
| TATATATAAATATATACACACATGAAAATAAATAAA [CACACA_site2514] | 7.67 ± 0.45 |
| TATATATATATCAAGTGTACTTGTGTTTGTAATATT [XGTACX_site8854] | 9.165 ± 0.049 |
| TATATATATATATGTGCACACATAATAAAAAAAAAA [CACACA_site3830] | 10.55 ± 0.035 |
| TTTTTTATTATATAATTGTATATAAAATTATAATTT [GTGCAC_negctrl_site733] | 7.67 ± 0.47 |
| ATATATATATAATAAGTGCAAAAAAAAGAAAAAAAT | 10.18 ± 0.035 |
| TTACGCTGCTATATAGTGCACATAATATATGACCTG | 11 ± 0.24 |
| AATTTTTTTTTCTTTTGTACGTAAATATGTGTAGGC [XGTACX_site215] | 8.33 ± 0.26 |
| AAGTATTATTTTTATGCATGTGAAGTGCAAAATAAA [TGCATGCA_site198] | 11 ± 0.43 |
| TTATATTTGATAGTTTGTACATATAATTATTATCAT [XGTACX_site5676] | 7.86 ± 0.42 |
| TTACAATAAATTATAGTGCAATATTTTATTTAATAT | 10.6 ± 0.36 |
| TATAATAGTTCATAGGTGCAATATAATAAATTTATA [GTGCAC_site9573] | 11.2 ± 0.47 |
| TTCATTAAAGTTATTACACACAGTTCTTCAACCAAA [CACACA_site7613] | 7.88 ± 0.46 |
| TATTTCTTATTACATACACACATATACATAGATGAC [CACACA_site5729] | 8 ± 0.55 |
| TAAATTTTTTTTTTTTGTACACAAAAATATAATATT [XGTACX_site8151] | 7.61 ± 0.31 |
| ATATTGCTTATTTGATGTACGAATACACTAGTATTA [XGTACX_site4536] | 7.79 ± 0.64 |

| Sequence | gcPBM binding intensity (ln) |
| --- | --- |
| AAATATAAGAAAAAGGTGCTTTTTTTTTTTTTTTTT [GTGCAC_site9700] | 9.79 |
| CTCTATAAATGCTGCACACACATTTAATTATTTAAG [CACACA_site2582] | 9.045 ± 0.064 |
| TGTGCATAATTTTGTGCACACCACGCTAATAATTTT [CACACA_site2915] | 11.4 ± 0.48 |
| ATAAATCAAATGCACACACACAAAAAAAAAAAAAAA [CACACA_site6221] | 9.31 ± 0.16 |
| AGAAAGGATATAAGCGTAGCTATATCATAAAAAATG [GTGCAC_negctrl_site332] | 7.58 ± 0.74 |
| GTTAGGATAGATTAGACATGCACATAAATGCACTTC [TGCATGCA_site561] | 11.1 ± 0.34 |
| TGTACACCCAGAAATGCACACACATATATATATATA [CACACA_site8716] | 9.54 ± 0.18 |
| TTACAAAAATGTGGTTGTACACAAACAAAAAAAATA [XGTACX_site8506] | 8.35 ± 0.29 |
| AAGGAATATGTATATACACACAGGTACATATATATA [CACACA_site441] | 8.16 ± 0.71 |
| TAGAACAAATAAAACACACACATATAAATATAGATG [CACACA_site7325] | 7.65 ± 0.73 |
| ATTTTTTTTTTTTTATGTACATATAGGTGCAAATCA [XGTACX_site6748] | 11.3 ± 1 |
| ATATCTTATAATACGGTGCACTTGACATGAACAACT [GTGCAC_site9987] | 10.7 ± 0.3 |
| ATAGTTACACAATGGTGTACAAGTCAATATATTTCT [XGTACX_site4614] | 7.95 ± 0.33 |
| ACCAATAATATACATACACACATAAAGGTTTATATA [CACACA_site315] | 7.95 ± 0.44 |
| TGTTTTATTTAGAAGGTGCACATTAATATTAAATAA | 11.3 ± 0.45 |
| TTTAGCACAAACAAAAAAAAAATAGAAAAAAATATA [CACACA_negctrl_site1772] | 7.59 ± 0.61 |
| ATATGTGTGTGTATTTGTACCCAATTTTTATATATA [XGTACX_site4948] | 8.29 ± 0.43 |
| GATAGATAATATTTTAGTACATAAACAATTAAATAT [XGTACX_site4125] | 7.91 ± 0.44 |
| TTTATTTGTGCATATACACACTTAAATATGTTTATT [CACACA_site7772] | 9.405 ± 0.035 |
| AAAAAAAAAAAAAAGGTGCATACTTTGAATTAATAT [GTGCAC_site9401] | 9.87 ± 0.17 |
| AACAATTATTTATCTACACACTTTTATGTTATTTAC [CACACA_site9] | 7.88 ± 0.67 |
